The source of these data is PubChem BioAssay (NCATS).

Assay [1] addresses Tyrosyl-DNA phosphodiesterase 1 (Homo sapiens) (UniProt Q9NUW8). The experiment in a line: Confirmation Assay for Inhibitors of Tyrosyl-DNA Phosphodiesterase (TDP1) (AID 489007). Further: potency means the concentration at half of the fitted maximal effect; nearly all actives have a fitted effect of over 40% in size. As to conditions: recombinant human TDP1 enzymatic activity, dose-response. Summed up:
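Recombinant E. coli-expressed Tdp1 (1 nM final) was preincubated with compounds 15 min at room temperature, then reacted 5 min with 15 nM 5'-biotin/3'-phosphotyrosine-FITC DNA substrate; cleavage read as loss of AlphaScreen signal (10 ug/ml beads, 10 min).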

Assay [2] deals with Glucocorticoid receptor (Homo sapiens) (UniProt P04150). The assay can be described thus: GR-EFC Redistribution (AID 451; calls by dose curve; further: potency means the concentration at half of the fitted maximal effect). The conditions noted are these: CHO-K1 GR-EFC translocation, beta-gal luminescence, 2 h. Summed up: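 CHO-K1 cells expressing nuclear EA and GR-ED fragments of b-gal; compounds titrated up to 46 uM final, 2 h at 37 C. GR nuclear translocation read as complemented b-gal luminescence after 1 h RT detection.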

The target of assay [3] is 3',5'-cyclic-AMP phosphodiesterase 4B (Homo sapiens) (UniProt Q07343). The experiment in a line: qHTS Assay for Inhibitors of PDE-IV (AID 607; active means well fitted activation curve with a large enough effect in the main read-out, with a control signal flat, not every such curve was filed as active; further: potency means the concentration at half of the fitted maximal effect). Summed up:
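The readout is membrane depolarisation from a cAMP-sensing CNG channel, detected with a potential dye at ex 535/em 590. Cells were HEK293-derived (endogenous PDE-IV) at 1000 cells/well, titrated up to 22.9 uM final.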
On the technique in general: qHTS replaces the single test concentration by a dilution series.

Assay [4] deals with Cytochrome P450 2D6 (Homo sapiens) (UniProt P10635). The experiment in a line: qHTS Assay for Inhibitors and Substrates of Cytochrome P450 2D6 (AID 891).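 Further: luciferin methyl ether substrate demethylated by CYP2D6 with NADPH regeneration; nearly all actives have a fitted effect of over 60% in size.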 The method, boiled down:
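Human CYP2D6 (5 nM) with 30 uM Luciferin-ME EGE (at Km) in 100 mM KPO4, compound preincubated 10 min, then NADPH regeneration system for 60 min at room temperature. Luciferin read by luminescence; normalized to 1.43 uM quinidine.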

The target of assay [5] is Cytochrome P450 2C19 (Homo sapiens) (UniProt P33261). The assay can be described thus: qHTS Assay for Inhibitors and Substrates of Cytochrome P450 2C19 (AID 899). Further: nearly all actives have a fitted effect of over 60% in size. The method, boiled down: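 Luminescent read-out of luciferin formed from Luciferin-H EGE (10uM, equal to KM). Enzyme 5nM in 50mM KPO4; compound added, 10 min at 37C, then NADPH regenerating system for 60 min at 37C. Full inhibition defined by 57uM ketoconazole.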

Assay [6] has as its target Cytochrome P450 2C9 (Homo sapiens) (UniProt P11712). The experiment in a line: qHTS Assay for Inhibitors and Substrates of Cytochrome P450 2C9 (AID 883). Further: nearly all actives have a fitted effect of over 60% in size. The method, boiled down: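 10nM CYP2C9 + 100uM Luciferin-H (=KM), 25mM KPO4; cpd 10 min 37C; NADPH regen, 60 min 37C; stop/detect with P450 Glo-Buffer 20 min; luminescence. Norm. to 57uM sulphaphenazole as full inhibition.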

The target in assay [7] is Mitogen-activated protein kinase 10 (Mus musculus) (UniProt Q61831). The assay can be described thus: JNK3 AlphaScreen Assay (AID 530; active means well fitted curve in either direction with a large enough effect, not every such curve was filed as active;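 further: kinase came from lysate of stimulated human HepG2 cells; signal reports phosphorylation of biotinylated GST-cJun 1-79 at Ser73 with 10 µM ATP; series mostly up to about 57 µM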). Summed up: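 qHTS format: compounds tested as titrations against IL-1beta/TNF-alpha-activated HepG2 lysate JNK3 with biotin-GST-cJun substrate and 10 uM ATP at room temperature. Loss of anti-phospho-cJun AlphaScreen signal indicates inhibition.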
A general note: Alpha assays give light when donor and acceptor beads are brought close together.

Values without a mark were called inactive. Results filed as inconclusive are left out. The source made the active and inactive calls. Unless noted, the call rests on the fitted dose curve; in most records, active means well fitted curve in the direction sought with a large enough effect; inconclusive means small, poorly fitted or top-dose-only effect, or another doubt; inactive means no such curve, though single readings can be large; an effect the other way counts as inactive or inconclusive. Some results are limits rather than exact numbers.

Glucocorticoid receptor (Homo sapiens), sequence (P04150 whole entry, looked up, the tested form may be a part): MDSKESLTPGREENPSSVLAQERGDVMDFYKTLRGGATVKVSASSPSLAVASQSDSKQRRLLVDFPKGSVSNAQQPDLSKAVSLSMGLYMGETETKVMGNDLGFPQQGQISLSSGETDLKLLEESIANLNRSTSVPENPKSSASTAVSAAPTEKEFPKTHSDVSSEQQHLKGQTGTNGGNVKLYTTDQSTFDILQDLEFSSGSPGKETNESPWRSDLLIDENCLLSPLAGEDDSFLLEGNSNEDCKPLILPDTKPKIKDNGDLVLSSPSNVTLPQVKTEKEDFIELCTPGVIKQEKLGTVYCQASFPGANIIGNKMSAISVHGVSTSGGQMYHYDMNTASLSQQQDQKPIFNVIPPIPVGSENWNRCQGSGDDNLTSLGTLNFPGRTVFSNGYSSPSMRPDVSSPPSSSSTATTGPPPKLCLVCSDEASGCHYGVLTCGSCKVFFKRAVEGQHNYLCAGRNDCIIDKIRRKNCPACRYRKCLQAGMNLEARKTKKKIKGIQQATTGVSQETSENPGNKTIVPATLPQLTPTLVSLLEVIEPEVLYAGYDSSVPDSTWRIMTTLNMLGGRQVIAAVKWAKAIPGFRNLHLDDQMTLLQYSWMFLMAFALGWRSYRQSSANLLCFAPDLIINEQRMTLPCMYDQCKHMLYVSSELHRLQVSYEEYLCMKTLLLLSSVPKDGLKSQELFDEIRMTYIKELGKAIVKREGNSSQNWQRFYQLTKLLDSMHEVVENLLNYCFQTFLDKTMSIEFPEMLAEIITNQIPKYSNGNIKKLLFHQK
Cytochrome P450 2C19 (Homo sapiens), sequence (P33261 whole entry, looked up): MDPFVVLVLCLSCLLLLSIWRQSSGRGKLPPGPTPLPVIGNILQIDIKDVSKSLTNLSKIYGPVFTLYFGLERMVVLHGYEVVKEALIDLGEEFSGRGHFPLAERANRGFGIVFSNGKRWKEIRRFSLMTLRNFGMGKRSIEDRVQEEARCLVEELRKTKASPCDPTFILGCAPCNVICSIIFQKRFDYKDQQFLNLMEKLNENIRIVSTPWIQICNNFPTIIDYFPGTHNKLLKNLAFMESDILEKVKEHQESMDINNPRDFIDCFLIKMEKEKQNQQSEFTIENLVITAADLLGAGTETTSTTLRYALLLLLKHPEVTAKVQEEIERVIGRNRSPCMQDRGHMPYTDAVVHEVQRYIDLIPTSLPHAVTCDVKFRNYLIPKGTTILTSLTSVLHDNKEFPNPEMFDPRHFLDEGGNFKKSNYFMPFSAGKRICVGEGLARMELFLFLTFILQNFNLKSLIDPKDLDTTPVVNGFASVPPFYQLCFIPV
Cytochrome P450 2C9 (Homo sapiens), sequence (P11712 whole entry, looked up): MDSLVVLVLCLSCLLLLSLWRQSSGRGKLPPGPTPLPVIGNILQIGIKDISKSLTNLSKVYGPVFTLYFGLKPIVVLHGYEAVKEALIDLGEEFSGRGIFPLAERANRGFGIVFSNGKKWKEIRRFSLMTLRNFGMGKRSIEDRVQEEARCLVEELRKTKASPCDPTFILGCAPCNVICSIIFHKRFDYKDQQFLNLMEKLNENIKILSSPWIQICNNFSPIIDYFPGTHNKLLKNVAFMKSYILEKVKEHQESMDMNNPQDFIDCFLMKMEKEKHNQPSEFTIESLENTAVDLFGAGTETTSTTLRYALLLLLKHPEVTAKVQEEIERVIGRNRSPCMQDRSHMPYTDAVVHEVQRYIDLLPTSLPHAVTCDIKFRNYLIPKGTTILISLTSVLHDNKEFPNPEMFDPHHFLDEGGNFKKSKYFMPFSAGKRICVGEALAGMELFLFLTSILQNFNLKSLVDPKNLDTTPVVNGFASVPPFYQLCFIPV
3',5'-cyclic-AMP phosphodiesterase 4B (Homo sapiens), sequence (Q07343 whole entry, looked up): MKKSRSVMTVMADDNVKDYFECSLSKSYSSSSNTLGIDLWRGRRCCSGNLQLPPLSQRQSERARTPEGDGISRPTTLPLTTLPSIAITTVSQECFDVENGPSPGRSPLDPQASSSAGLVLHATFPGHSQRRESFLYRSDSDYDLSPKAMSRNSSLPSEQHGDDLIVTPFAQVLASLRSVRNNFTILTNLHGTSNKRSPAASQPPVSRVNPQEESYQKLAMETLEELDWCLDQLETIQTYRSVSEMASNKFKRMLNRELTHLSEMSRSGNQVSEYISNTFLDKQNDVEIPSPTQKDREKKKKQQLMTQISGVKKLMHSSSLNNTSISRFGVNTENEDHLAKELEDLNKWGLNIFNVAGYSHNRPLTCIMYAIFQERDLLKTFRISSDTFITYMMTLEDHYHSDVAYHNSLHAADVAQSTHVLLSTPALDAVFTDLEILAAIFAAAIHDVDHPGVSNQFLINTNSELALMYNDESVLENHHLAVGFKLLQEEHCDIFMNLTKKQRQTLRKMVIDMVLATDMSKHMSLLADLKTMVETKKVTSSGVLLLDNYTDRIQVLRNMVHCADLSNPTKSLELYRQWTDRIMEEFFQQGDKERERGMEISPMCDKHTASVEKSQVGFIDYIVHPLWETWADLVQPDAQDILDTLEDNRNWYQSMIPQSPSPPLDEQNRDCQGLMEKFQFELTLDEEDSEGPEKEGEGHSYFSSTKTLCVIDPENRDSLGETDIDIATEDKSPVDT
Cytochrome P450 2D6 (Homo sapiens), sequence (P10635 whole entry, looked up): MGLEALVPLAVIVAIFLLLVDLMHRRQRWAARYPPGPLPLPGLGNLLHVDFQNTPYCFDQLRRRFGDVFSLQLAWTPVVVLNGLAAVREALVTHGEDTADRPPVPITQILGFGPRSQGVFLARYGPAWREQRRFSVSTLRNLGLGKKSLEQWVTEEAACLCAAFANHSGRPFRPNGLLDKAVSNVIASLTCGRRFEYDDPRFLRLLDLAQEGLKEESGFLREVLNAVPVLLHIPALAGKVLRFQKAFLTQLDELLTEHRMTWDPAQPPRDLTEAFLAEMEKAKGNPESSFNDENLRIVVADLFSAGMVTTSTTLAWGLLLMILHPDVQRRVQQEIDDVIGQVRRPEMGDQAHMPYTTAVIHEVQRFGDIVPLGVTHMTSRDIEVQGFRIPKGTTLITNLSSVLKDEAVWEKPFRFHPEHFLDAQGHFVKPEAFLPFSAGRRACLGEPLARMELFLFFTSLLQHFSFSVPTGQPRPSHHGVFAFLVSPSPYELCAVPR
Tyrosyl-DNA phosphodiesterase 1 (Homo sapiens), sequence (Q9NUW8 whole entry, looked up): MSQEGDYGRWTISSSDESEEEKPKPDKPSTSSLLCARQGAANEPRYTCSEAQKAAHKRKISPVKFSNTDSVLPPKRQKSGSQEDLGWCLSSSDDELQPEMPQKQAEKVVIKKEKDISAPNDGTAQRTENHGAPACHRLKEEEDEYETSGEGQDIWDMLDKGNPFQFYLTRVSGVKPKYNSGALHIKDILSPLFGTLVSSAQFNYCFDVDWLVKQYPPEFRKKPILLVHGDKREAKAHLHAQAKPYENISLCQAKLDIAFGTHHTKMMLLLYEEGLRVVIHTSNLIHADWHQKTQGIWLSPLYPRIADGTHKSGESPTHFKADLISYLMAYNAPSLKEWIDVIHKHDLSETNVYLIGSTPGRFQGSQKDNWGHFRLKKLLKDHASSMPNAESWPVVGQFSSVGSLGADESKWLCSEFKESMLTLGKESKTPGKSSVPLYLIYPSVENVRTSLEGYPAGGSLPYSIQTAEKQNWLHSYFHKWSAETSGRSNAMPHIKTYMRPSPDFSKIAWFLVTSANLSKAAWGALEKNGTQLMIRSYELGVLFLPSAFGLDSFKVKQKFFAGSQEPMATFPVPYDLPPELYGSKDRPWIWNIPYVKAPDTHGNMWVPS

For the compound `O=C(O)Cc1ccc(NC(=O)C2CC=CCC2C(=O)O)cc1` (centres undefined), in assay [1], the Potency is 14.1 µM (active).

As to `NCCC[C@@H](CC(=O)N[C@@H]1CCCC[C@H]1C(=O)N[C@H](CC(=O)N[C@@H](CCC(=O)O)CC(=O)O)Cc1ccccc1)NC(=O)C[C@H](CO)NC(=O)[C@@H]1CCCC[C@H]1N`, in assay [2], the Potency was above 46 µM. Besides, the Potency entry in assay [3], in assay [4] and in assay [5] was “inactive” in each case.

`CC(C)[C@@H](CC(=O)N[C@@H]1CCCC[C@H]1C(=O)N[C@H](CC(=O)N[C@@H](CCC(=O)O)CC(=O)O)Cc1ccccc1)NC(=O)C[C@H](Cc1c[nH]c2ccccc12)NC(=O)[C@@H]1CNCC[C@H]1N`: the Potency in assay [2] was above 46 µM. Moreover, the Potency result in assay [3], in assay [6], in assay [4] and in assay [5] was “inactive” each time.

`CCCCC(=O)Nc1ccc(C(=O)NNC(=O)CCc2ccccc2)cc1`: the Potency in assay [1] is 100 µM (active).

As to `CC(C)C[C@@H](CC(=O)N[C@@H](CCCN)CC(=O)N[C@@H]1CCNC[C@H]1C(=O)N[C@H](CC(=O)N[C@@H](CCC(=O)O)CC(=O)O)Cc1ccccc1)NC(=O)[C@@H]1CCCC[C@H]1N`, in assay [2], the Potency was above 46 µM. The Potency result in assay [3], in assay [6] and in assay [5] was “inactive” each time.

For `NCCC[C@@H](CC(=O)N[C@@H]1CCCC[C@H]1C(=O)N[C@H](CC(=O)N[C@@H](CCC(=O)O)CC(=O)O)Cc1ccccc1)NC(=O)C[C@H](Cc1c[nH]c2ccccc12)NC(=O)[C@@H]1CNCC[C@H]1N`, the values for the Potency in assay [2] and in assay [3] were above 46 µM and 1.58 µM (active), respectively. Moreover, the Potency result in assay [6], in assay [4] and in assay [5] was “inactive” each time.

As for `Cc1cc(C)c(C#N)c(SCc2ccccc2)n1`, the Potency in assay [1] is 112 µM (active).

Turning to `CC(C)C[C@@H](CC(=O)N[C@H](CC(=O)N[C@@H]1CCCC[C@H]1C(=O)N[C@H](CC(=O)N[C@@H](CCC(=O)O)CC(=O)O)Cc1ccccc1)C(C)C)NC(=O)[C@@H]1CCCC[C@H]1N`, in assay [2], the Potency was above 46 µM. Besides, the Potency entry in assay [7], in assay [3], in assay [4] and in assay [5] was “inactive” each time.

As to `CC(C)C[C@@H](CC(=O)N[C@H](CC(=O)N[C@@H]1CCNC[C@H]1C(=O)N[C@H](CC(=O)N[C@@H](CCC(=O)O)CC(=O)O)Cc1c[nH]c2ccccc12)C(C)C)NC(=O)[C@@H]1CCCC[C@H]1N`, in assay [2], the Potency was above 46 µM. Besides, the Potency entry in assay [3], in assay [4] and in assay [5] was “inactive” throughout.

For `CCOc1ccc(N=Cc2c(C)[nH]n(-c3nc4ccccc4[nH]3)c2=O)cc1`, the Potency in assay [1] is 31.6 µM (active).

As to `CC(=O)c1ccc(S(=O)(=O)N2Cc3ccccc3CC2C(=O)O)cc1` (centres undefined), the Potency in assay [1] was 15.8 µM (active).

In the case of `CCN(c1ccccc1)S(=O)(=O)c1cc(C(=O)O)ccc1C`, the Potency in assay [1] is 12.6 µM (active).

As for `CC(C)C[C@@H](CC(=O)N[C@@H](CCCN)CC(=O)N[C@@H]1CCNC[C@H]1C(=O)N[C@H](CC(=O)N[C@@H](CCC(=O)O)CC(=O)O)CC(C)C)NC(=O)[C@@H]1CCCC[C@H]1N`, the Potency in assay [2] is above 46 µM. In addition, the Potency result in assay [7], in assay [3] and in assay [4] was “inactive” each time.

Take `Cc1c(-c2ccc(Cl)cc2)oc(=O)c2c(N)n(-c3ccccc3)nc12`: in assay [1], the Potency was 25.1 µM (active).

Turning to `Cc1cccc(N2CCN(S(=O)(=O)c3ccc4[nH]c(=O)c(=O)[nH]c4c3)CC2C)c1` (centres undefined), the Potency in assay [1] is 39.8 µM (active).

For the compound `NCCC[C@@H](CC(=O)N[C@@H]1CCCC[C@H]1C(=O)N[C@H](CC(=O)N[C@@H](CCC(=O)O)CC(=O)O)Cc1ccccc1)NC(=O)C[C@H](Cc1ccccc1)NC(=O)[C@@H]1CCCC[C@H]1N`, in assay [2], the Potency was above 46 µM. For the same compound, the Potency entry in assay [3], in assay [4] and in assay [5] was “inactive” in each case.

`NCCC[C@@H](CC(=O)N[C@@H]1CCNC[C@H]1C(=O)N[C@H](CC(=O)N[C@@H](CCC(=O)O)CC(=O)O)Cc1ccccc1)NC(=O)C[C@H](CO)NC(=O)[C@@H]1CNCC[C@H]1N`: in assay [2], the Potency was above 46 µM. Moreover, the Potency result in assay [3] and in assay [4] was “inactive” throughout.

As for `COc1ccc(-n2cccc2/C=C2\C(=N)N3N=C(c4ccco4)SC3=NC2=O)cc1`, the Potency in assay [1] is 14.1 µM (active).

As for `CCn1c(SCc2nc3sc(C(=O)O)c(C)c3c(=O)[nH]2)nc2ccccc21`, the Potency in assay [1] is 3.16 µM (active).

For `CC(C)C[C@@H](CC(=O)N[C@@H](CCCN)CC(=O)N[C@@H]1CCNC[C@H]1C(=O)N[C@H](CC(=O)N[C@@H](CCC(=O)O)CC(=O)O)CC(C)C)NC(=O)[C@@H]1CNCC[C@H]1N`, the Potency in assay [2] is above 46 µM. Besides, the Potency result in assay [7], in assay [3], in assay [4] and in assay [5] was “inactive” in each case.

Consider `O=C(O)C1C2C=CC(CC2)C1C(=O)O` (centres undefined), for which, in assay [1], the Potency is 7.94 µM (active).

For the compound `COc1ccc(CCNC(=O)c2ccc3nc(-c4ccco4)c(-c4ccco4)nc3c2)cc1OC`, the Potency in assay [1] is 10 µM (active).

`O=C1CN(C(=O)/C=C/c2ccco2)c2ccccc2N1`: the Potency in assay [1] was 44.7 µM (active).

As for `O=C(/C=C/c1c(Cl)nc2ccccn12)N1CCN(c2ccc(F)cc2)CC1`, the Potency in assay [1] was 35.5 µM (active).

As to `Cc1ccc(NC(=O)CN2C(=O)S/C(=C\c3cccn3-c3cccc(C(=O)O)c3)C2=O)c(C)c1`, the Potency in assay [1] is 15.8 µM (active).

As for `NCCC[C@@H](CC(=O)N[C@@H]1CCNC[C@H]1C(=O)N[C@H](CC(=O)N[C@@H](CCC(=O)O)CC(=O)O)Cc1c[nH]c2ccccc12)NC(=O)C[C@H](Cc1ccccc1)NC(=O)[C@@H]1CCCC[C@H]1N`, the Potency in assay [2] was above 46 µM. Moreover, the Potency result in assay [3], in assay [6], in assay [4] and in assay [5] was “inactive” in each case.

Consider `O=C(N/N=C/c1ccc2c(c1)OCO2)c1cc2ccccc2o1`, for which, in assay [1], the Potency was 12.6 µM (active).

In the case of `CC(C)[C@@H](CC(=O)N[C@@H]1CCCC[C@H]1C(=O)N[C@H](CC(=O)N[C@@H](CCC(=O)O)CC(=O)O)Cc1ccccc1)NC(=O)C[C@H](Cc1ccccc1)NC(=O)[C@@H]1CNCC[C@H]1N`, the Potency in assay [2] was above 46 µM. Also, the Potency entry in assay [7], in assay [3], in assay [4] and in assay [5] was “inactive” throughout.
